Each sequence was assayed on PPARg:RXRa DBDmut IVT, anti-RXR (DBD mutation: RXRa K156A/R161A, NR concentration 270 nM, RXRa partner concentration 90 nM) (assay: PBM binding z-score (relative to random genomic background probes); higher = stronger binding; sequences stand for … in GC…GCGATTGACAGCGTAGAATGAAGG).
Summary of the method: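 Each nuclear receptor dimer, without ligand, was incubated for 1 h on custom Agilent 4×180K protein-binding microarrays. Binding was detected with antibodies against each partner (one per run), and scanned fluorescence was regression-normalized. The binding z-scores are referenced to random human genomic background probes.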

Sequence | PBM binding z-score
CCTACTGGGCCATTCAGAGGTCAGTGATCATATG | 4.58
CCTCGGAGGACAACAGGAGGTTAGAGCTGCCAGA | -0.279
TGAATCAGGTTAAAGATCAGGGAACGTGGCGTCG | 2.15
CGTCCATGGTCAGCAGGTCAGTGAAAGCGACGTG | 0.0989
GCGACTGGGGCCAAGCAGGTTACCATAAGGTTGG | -0.26
CTGGAAAGGTCGGTTGAGGTGAGTATACGGATAA | -0.117
TCATATAGGTAAAGGTCAAAGTCGAACGATATGA | 4.49
ACAGACAGGTGATGGAGGTAACTCAGGCTATCAT | 0.108
TTACCAAGGTGAGCTGAGGACGTTGATCCAACTC | 0.681
TCTAGTTGGTCAAAGGTCACACACTCGAAATGCG | 3.69
ACTAGCAGGCCAAGGGTAACTCAAGATTAGTCCG | 0.865
CGTCCCAGGTCAAAGGTCAGTGAAGAGATGACGG | 2.95
GCGACTAGGGCAAAGCAGGTTACCATAAGGTTGG | 4.76
ATCTCTAGGCAACCAAGTTCAGTGAATGCCGAAC | 0.769
GCATATAGGAAATACAAGGTGAAAGTCCGATTGT | -0.0437
ATCTCTAGGTAACCAAGTTCAGTTAATGCCGAAC | 3.71
GCGACTGGGGCAAAGCAGGGTACCATAAGGTTGG | 3.87
CTACCAAGGTGAACAAGGTTGTTGATTACTATTC | 2.39
CCTGCTAGGTCAATTGTCAGCTAAAGCAGCTCGC | 4.15
GCTCGGAGGACAAGGTCATAGCTTTGTCCGTAGA | 0.27

Sequence | PBM binding z-score
ACTCGGAGGAAAAAGGTCAGAGCTACGCCAGTGA | -0.318
TCTCGGAGGACACGAAGGTCAGAGCGTTCCAGAG | 1.02
GGAACGATGGCAAAGTTGATAGCATCTGTCGACG | -0.422
CCTATTAGTTGACCATAAGGGCAACCAAAGCTCG | 0.357
TCATATAGGTAAATGCTAGCTGAAAGTCCGATCT | 3.73
GCTAGCAGGCCATTTGGGTCACTCATTGACGGGC | 1.91
GGAACGGGGGCAAAGTTGATAGCATCTGTCGACG | 4.07
TTACCAAGGTGAGCTGAGGTCGTTGGTCCAACTC | 1.42
CCTTGGAGGACAGAAGGTCAGAGCTGTCCGCTTT | 0.658
CGATCTAGGTCAGAACAGGACAGTGAAGGATGAT | 6.87
TAGCCTAGGTCATGCGCGCCAGTATAGTGTCGGC | 2
GCTGCTAGGTCAGCTTGGTCAGCTAACGGGTACG | 3.14
ACTATTAGTTTAGACGAGGGCAACCGATAGGTTG | 0.00795
TCTTGTAGATCAGCAGGAGGTTAAGAAAGATCGA | 1.2
GCTAGCAGGCCATTGGGGTCACTCAATGACGGGC | 0.93
ACAGACAGGTGAAGAAGGTAACTCAGGCTATCAT | 0.468
TCTTGTAGATCACAGGTTAAGAAAGCCGAAGCCT | 2.16
CCTAGTTGGTCAAGGTCACACACGCTATAGGTAC | 2.68
TAGCCTAGGTCATTCAGGGTCCAGTATAGAAAGC | 1.57
CAAACTAGGTCAGGAGGTCAAAGTCCGCTTCCCG | 7.85

— the supplement of paper PMC6555819
